From PubChem BioAssay (NCATS)
Inconclusive results are not listed. Calls of active or inactive are those of the source. Calls follow the shape of the dose curve; as a rule, active = well fitted inhibition curve with a large enough effect; inconclusive = small, poorly fitted or top-dose-only effect; inactive = flat fitted curve, though single readings scatter.

What was measured:
Assay in all cases: qHTS profiling for inhibitors of Plasmodium falciparum proliferation (AID 504749); also: nearly all actives have a fitted effect of over 60% in size
Conditions in all cases: P. falciparum in erythrocytes, SYBR Green DNA, 72 h; series mostly up to 28.7 µM
GB4 = tested on: GB4
Summary of the method: (§1)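 SYBR Green fluorescence of parasite DNA, read after lysis and overnight dark incubation, measured growth over 72 h in erythrocyte culture at 0.3% parasitemia and 2.5% hematocrit. Data normalised to DMSO and 0.29 uM artemisinin, with plate-drift correction.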

ICS = tested on: ICS
Summary of the method: as §1

N140 = tested on: N140
Summary of the method: as §1

P93_24 = tested on: P93_24
Summary of the method: as §1

P94_40 = tested on: P94_40
Summary of the method: as §1

PAD = tested on: PAD
Summary of the method: as §1

PC15 = tested on: PC15
Summary of the method: as §1

PC26 = tested on: PC26
Summary of the method: as §1

JCK = tested on: JCK
Summary of the method: as §1

HB3 = tested on: HB3
Summary of the method: as §1
Potency is read from the fitted curve at half-maximal effect.

Row | Structure (SMILES) | Potency (GB4) | Potency (ICS) | Potency (N140) | Potency (P93_24) | Potency (P94_40) | Potency (PAD) | Potency (PC15) | Potency (PC26) | Potency (JCK) | Potency (HB3)
1 | CCCCCCCCCCCCCCCC[n+]1ccccc1 | 3.38 µM (active) | 2.51 µM (active) | 8.91 µM (active) | 7.94 µM (active) | 8.91 µM (active) | 12.6 µM (active) | 10 µM (active) | 12 µM (active) |  | 
2 | CN1CCCN(C(c2ccccc2)c2ccc(Cl)cc2)CC1 (centres undefined) | 13.5 µM (active) | 8.91 µM (active) | 10 µM (active) | 7.08 µM (active) |  | 5.62 µM (active) |  |  |  | 
3 | CN1CCC(Nc2ncc3ncnc(Nc4ccc(F)c(Cl)c4)c3n2)CC1 | 13.5 µM (active) | 6.31 µM (active) | 10 µM (active) | 7.08 µM (active) | 8.91 µM (active) |  |  |  | 7.94 µM (active) | 
4 | Nc1ccc2cc3ccc(N)cc3nc2c1 | 13.5 µM (active) | 2.82 µM (active) |  |  |  |  |  |  |  | 
5 | CCCCCCCCCCCCCC[N+](C)(C)C | 5.36 µM (active) | 2.51 µM (active) | 6.31 µM (active) | 5.01 µM (active) | 6.31 µM (active) | 10 µM (active) |  | 6.01 µM (active) |  | 6.31 µM (active)
6 | CCCCCCCCCCCCCCCC[N+](C)(C)Cc1ccccc1 | 5.36 µM (active) | 2.82 µM (active) | 14.1 µM (active) | 1.12 µM (active) | 1.58 µM (active) | 5.62 µM (active) | 7.94 µM (active) | 9.53 µM (active) |  | 
7 | O=[N+]([O-])c1ccc(O)c2ncccc12 | 15.1 µM (active) | 12.6 µM (active) |  |  |  | inactive | inactive | inactive |  | 
8 | O=C(Nc1ccc(Cl)cc1)Nc1ccc(Cl)c(Cl)c1 | 2.39 µM (active) | 0.631 µM (active) | 2 µM (active) | 3.55 µM (active) | 2.82 µM (active) | 2.24 µM (active) | 2.51 µM (active) | 1.51 µM (active) | 10 µM (active) | 11.2 µM (active)
9 | O=S(=O)(O)c1ccc2nc(-c3ccccc3)[nH]c2c1 | inactive | inactive | inactive | inactive | inactive | inactive | inactive | inactive | inactive | inactive
10 | Nc1ncnc2nc[nH]c12 | inactive | inactive | inactive | inactive | inactive | inactive | inactive | inactive | inactive | inactive
11 | CC(NCCC(c1ccccc1)c1ccccc1)c1ccccc1 (centres undefined) | 15.1 µM (active) | 2.24 µM (active) | 11.2 µM (active) | 12.6 µM (active) | 11.2 µM (active) | 12.6 µM (active) | 11.2 µM (active) | 8.49 µM (active) |  | 10 µM (active)
12 | Nc1c2ccccc2nc2ccccc12 | 10.7 µM (active) | 7.94 µM (active) | 5.01 µM (active) | 7.08 µM (active) | 5.62 µM (active) | 7.94 µM (active) | 11.2 µM (active) | 15.1 µM (active) |  | 
